Inconclusive results are not listed. Entries that show only a call come without a potency. Unmarked numbers belong to inactive results. Activity calls are given as the source filed them. The call rests on the fitted dose curve; in most records, active means well fitted inhibition curve with a large enough effect; inconclusive means small, poorly fitted or top-dose-only effect; inactive means flat fitted curve, though single readings scatter.
Potency means the concentration at half of the fitted maximal effect.

This experiment can be described thus: P-glycoprotein substrates identified in KB-8-5-11 adenocarcinoma cell line, qHTS therapeutic library screen (AID 1346987). Further: nearly all actives have a fitted effect of over 65% in size. To be noted: KB-8-5-11 (P-gp overexpressing) viability, CellTiter-Glo, 72 h; series mostly up to 44.5 µM. An outline of the steps:
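Steps: plate 500 KB-8-5-11 cells/well in DMEM + 10% FCS (colchicine removed); pin compounds in dose-response; incubate 72 h, 37 degree C, 5% CO2; add CellTiter-Glo, 5 min; read luminescence.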
As for `COc1c(C(O)CC(C)C)ccc2c1C(=O)OCc1cc(C)cc(O)c1O2` (configuration not stated), the Potency entry was “inactive”.

With `CCCCc1cc2c(=O)c(C(=O)OC)c[nH]c2cc1OCc1ccccc1`, the Potency entry is “inactive”.

As for `CN(C)N(C)C(=O)[C@@]1(Cc2ccccc2)CCCN(C(=O)[C@@H](Cc2c[nH]c3ccccc23)NC(=O)C(C)(C)N)C1`, the Potency entry is “inactive”.

Regarding `CCOC(=O)Nc1ccc2c(c1)N(C(=O)CN(C)C)c1ccccc1CC2`, the Potency entry is “inactive”.

Turning to `C=C1CC2[C@@]3(C)C=CC(=O)C(C)(C)C3=C(O)C(=O)[C@@]2(C)C2(C(=O)OC)C(=O)C(C)OC(=O)[C@@]12C` (some centres not stated), the Potency was 8.93 µM (active).

As for `C[C@]12CC[C@@H]3c4ccc(O)c(O)c4CC[C@H]3[C@@H]1CCC2=O`, the Potency entry is “inactive”.

For `O=C(Nc1ncc([N+](=O)[O-])s1)c1ccccc1O`, the Potency is 5.8 µM (active).

Consider `COCC1=C(C(=O)OC(C)OC(=O)OC(C)C)N2C(=O)[C@@H](NC(=O)/C(=N\OC)c3csc(N)n3)[C@H]2SC1` (some centres not stated), for which the Potency entry was “inactive”.

`CC#CCC(C)[C@H](O)/C=C/[C@@H]1[C@H]2C/C(=C/CCCC(=O)O)C[C@H]2C[C@H]1O` (some centres not stated): the Potency result was “inactive”.

For `CN(CC1COCCO1)S(=O)(=O)Nc1ccc2ccc3ncc(-c4cnn(C)c4)cc3c(=O)c2c1` (configuration not stated), the Potency is 14.6 µM (active).

For the compound `CC(C)C[C@@H](C(=O)N[C@@H](Cc1ccc(OCc2ccccc2)cc1)C(=O)NC(C)(C)C)N(C)Cc1ccc(C(C)(C)C)cc1`, the Potency entry was “inactive”.

`C/C=C(/C)C(=O)OC1CC(C)(C)CC2C3=CCC4C5(C)CCC(O[C@@H]6O[C@H](C(=O)O)[C@@H](O)[C@H](O)[C@H]6O[C@@H]6O[C@H](CO)[C@H](O)[C@H](O[C@@H]7OC[C@H](O)[C@H](O)[C@H]7O[C@@H]7O[C@H](CO)[C@@H](O)[C@H](O)[C@H]7O)[C@H]6O)C(C)(C)C5CCC4(C)C3(C)C(O)C(O)C12CO` (some centres not stated): the activity change, negative = cytotoxicity was -17.3% [at 9.29 µM].
